The values that follow come from PubChem BioAssay.

Calls of active or inactive are those of the source.

Experiment [1] in a line: small molecules captured by biotinylated probe aFSTL3 – biochemical, small-molecule microarray, fluorescence 635/667, stem cell growth factor project, primary screen (AID 1064).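 Further: measures binding of the biotinylated anti-FSTL3 antibody to printed compounds.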 The conditions noted are these: higher = more signal.
The nature of experiment [2]: binders from COS7 lysate, DM2A8 probe, primary screen, torsin A project, cell lysate, small-molecule microarray, fluorescence 635/667 (AID 1065). The conditions noted are these: higher = more signal, COS7 lysate expressing mutant human TOR1A.
A short description of experiment [3]: small molecules captured by biotinylated probe aFGF2 – biochemical, small-molecule microarray, fluorescence 635/667, stem cell growth factor project, primary screen (AID 1067).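 Further: measures binding of biotinylated aFGF2 protein to printed compounds on slides; z-score merges feature fluorescence and signal-to-noise across triplicate slides.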 The note with it: higher = more signal.
Experiment [4] is described as follows: small molecules captured by biotinylated probe aFGF10 – biochemical, small-molecule microarray, fluorescence 635/667, stem cell growth factor project, primary screen (AID 1071).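 Further: score merges 667 nm spot intensity and signal to noise from triplicate slides.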 The conditions noted are these: higher = more signal.
In experiment [5] the target is Neurogenic locus notch homolog protein 2 (Homo sapiens) (UniProt Q04721). In words: small molecules binding Notch2 protein – biochemical, small-molecule microarray, 635 nm fluorescence, stem cell growth factors, primary screen (AID 1073). The conditions noted are these: higher = more signal.
Experiment [6] addresses Pro-neuregulin-1, membrane-bound isoform (Homo sapiens) (UniProt Q02297). In words: small molecules binding neuregulin-1 protein – biochemical, small-molecule microarray, fluorescence 635/667, psychiatric disease protein project, primary screen (AID 1075).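 Further: score combines 667 nm spot fluorescence with signal to noise.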 The conditions noted are these: NRG1 binding, 635 nm fluorescence, higher = more signal.
In experiment [7] the test system is Neuregulin-1 EGF-like domain. In words: small molecules binding NRG1 EGF domain – biochemical, small-molecule microarray, 635 nm fluorescence, primary screen (AID 1081).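 Further: binding of the protein to compounds printed on small-molecule microarray slides.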 The note with it: higher = more signal.
Experiment [8] in a line: FRG1 expression reporter modulators in myotubes – cell-based, C2C12 myotubes, firefly/Renilla luciferase, luminescence, FRG1 inhibition for FSHD, primary screen (AID 1084). The conditions noted are these: FRG1 promoter luciferase, higher = more signal, called active from +8 up or from −8 down.
Experiment [9] in a line: small molecules captured by biotinylated probe aFST – biochemical, small-molecule microarray, fluorescence 635/667, stem cell growth factor project, primary screen (AID 1086).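 Further: score merges 667 nm fluorescence with signal-to-noise of each printed compound spot.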 The note with it: higher = more signal.
Experiment [10] is described as follows: binders of probe aHhip on microarray, primary screen, stem cell growth factor project, biochemical, small-molecule microarray, fluorescence 635/667 (AID 1087).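 Further: score merges spot fluorescence at 667nm with spot signal to noise ratio.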 The note with it: higher = more signal.
Experiment [11] deals with PRMT1 (protein arginine N-methyltransferase 1). The experiment is described as follows: small molecules binding arginine methyltransferase PRMT1 – biochemical, small-molecule microarray, 635 nm fluorescence, primary screen (AID 1088).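 Further: binding of Prmt1 protein to compounds spotted on small-molecule microarray slides.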 The note with it: higher = more signal.
Experiment [12] can be described thus: growth effects on S. cerevisiae YJM789 – YJM789 clinical isolate, OD600, 24 h, basal, primary screen (AID 1089).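 Further: growth of clinical yeast isolate S. cerevisiae YJM 789 seeded 1000 cells per well; test concentration not given here.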 The note with it: higher = more signal, called active from +8 up or from −8 down.
Experiment [13] is described as follows: S. pombe growth modifiers, basal conditions – strain 972, OD600, 24 h, no modulator, primary screen (AID 1090).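 Further: basal condition with compound alone and no growth modifier present; test concentration not given here.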 The note with it: S. pombe 972 growth, higher = more signal, called active from +8 up or from −8 down.
The nature of experiment [14]: budding yeast growth modifiers under rapamycin – strain BY4716, OD600, 96 h, primary screen (AID 1091). Further: test concentration not given here. The conditions noted are these: S. cerevisiae BY4716 + rapamycin, higher = more signal, called active from +8 up or from −8 down.
Experiment [15] deals with Torsin-1A-interacting protein 2 (Homo sapiens) (UniProt Q8NFQ8). In words: small molecules binding lysate-expressed LULL1 – cell lysate, human LULL1 lysate, 635/667 nm fluorescence, primary screen (AID 1092).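 Further: probe is lysate of COS7 cells overexpressing human LULL1; score merges per-feature 667 nm fluorescence with signal-to-noise.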 The conditions noted are these: small-molecule microarray, hLULL1 lysate binding, 635 nm fluorescence; higher = more signal.
Chain of Torsin-1A-interacting protein 2 (Homo sapiens) (Q8NFQ8 whole entry, looked up): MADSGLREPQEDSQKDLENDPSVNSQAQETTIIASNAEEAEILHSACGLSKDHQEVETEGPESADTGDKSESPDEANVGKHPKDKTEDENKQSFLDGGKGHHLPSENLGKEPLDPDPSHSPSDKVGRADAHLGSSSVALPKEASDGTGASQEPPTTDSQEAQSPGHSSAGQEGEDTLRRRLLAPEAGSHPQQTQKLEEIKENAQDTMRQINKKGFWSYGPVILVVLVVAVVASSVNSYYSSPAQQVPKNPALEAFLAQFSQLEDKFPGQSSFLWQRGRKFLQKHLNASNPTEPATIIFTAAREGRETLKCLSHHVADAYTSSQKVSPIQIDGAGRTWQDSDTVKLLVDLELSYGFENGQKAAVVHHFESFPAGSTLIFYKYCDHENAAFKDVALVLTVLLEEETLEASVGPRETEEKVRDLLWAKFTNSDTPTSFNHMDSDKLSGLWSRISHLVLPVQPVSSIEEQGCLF
Experiment [16] is described as follows: optical density change of DRC41 E. coli – strain DRC41, OD650, 24 h, E. coli filamentation project, primary screen (AID 1093).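 Further: MC1000 strain lacking acrAB efflux and sulA so SOS filamentation is blocked; test concentration not given here.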 The note with it: E. coli DRC41 growth, higher = more signal, called active from +8 up or from −8 down.
Experiment [17] can be described thus: probe aLefty2 binding to arrayed compounds – biochemical, biotinylated probe, 635/667 nm fluorescence, primary screen (AID 1094).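 Further: score merges spot fluorescence near 667 nm with spot signal-to-noise ratio.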 The note with it: small-molecule microarray, higher = more signal.
In experiment [18] the test system is Noggin (protein binding on small-molecule microarray). In words: small molecules binding Noggin protein – biochemical, 635/667 nm fluorescence, primary screen (AID 1095).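 Further: score merges 667 nm feature fluorescence with signal to noise over triplicate slides.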 The conditions noted are these: 635 nm fluorescence, higher = more signal.
In experiment [19] the target is Neurogenic locus notch homolog protein 3 (Homo sapiens) (UniProt Q9UM47). In words: small molecules binding NOTCH3 protein – biochemical, 635/667 nm fluorescence, primary screen (AID 1096). The conditions noted are these: small-molecule microarray, 635 nm fluorescence, higher = more signal.
Chain of Neurogenic locus notch homolog protein 3 (Homo sapiens) (Q9UM47 whole entry, looked up): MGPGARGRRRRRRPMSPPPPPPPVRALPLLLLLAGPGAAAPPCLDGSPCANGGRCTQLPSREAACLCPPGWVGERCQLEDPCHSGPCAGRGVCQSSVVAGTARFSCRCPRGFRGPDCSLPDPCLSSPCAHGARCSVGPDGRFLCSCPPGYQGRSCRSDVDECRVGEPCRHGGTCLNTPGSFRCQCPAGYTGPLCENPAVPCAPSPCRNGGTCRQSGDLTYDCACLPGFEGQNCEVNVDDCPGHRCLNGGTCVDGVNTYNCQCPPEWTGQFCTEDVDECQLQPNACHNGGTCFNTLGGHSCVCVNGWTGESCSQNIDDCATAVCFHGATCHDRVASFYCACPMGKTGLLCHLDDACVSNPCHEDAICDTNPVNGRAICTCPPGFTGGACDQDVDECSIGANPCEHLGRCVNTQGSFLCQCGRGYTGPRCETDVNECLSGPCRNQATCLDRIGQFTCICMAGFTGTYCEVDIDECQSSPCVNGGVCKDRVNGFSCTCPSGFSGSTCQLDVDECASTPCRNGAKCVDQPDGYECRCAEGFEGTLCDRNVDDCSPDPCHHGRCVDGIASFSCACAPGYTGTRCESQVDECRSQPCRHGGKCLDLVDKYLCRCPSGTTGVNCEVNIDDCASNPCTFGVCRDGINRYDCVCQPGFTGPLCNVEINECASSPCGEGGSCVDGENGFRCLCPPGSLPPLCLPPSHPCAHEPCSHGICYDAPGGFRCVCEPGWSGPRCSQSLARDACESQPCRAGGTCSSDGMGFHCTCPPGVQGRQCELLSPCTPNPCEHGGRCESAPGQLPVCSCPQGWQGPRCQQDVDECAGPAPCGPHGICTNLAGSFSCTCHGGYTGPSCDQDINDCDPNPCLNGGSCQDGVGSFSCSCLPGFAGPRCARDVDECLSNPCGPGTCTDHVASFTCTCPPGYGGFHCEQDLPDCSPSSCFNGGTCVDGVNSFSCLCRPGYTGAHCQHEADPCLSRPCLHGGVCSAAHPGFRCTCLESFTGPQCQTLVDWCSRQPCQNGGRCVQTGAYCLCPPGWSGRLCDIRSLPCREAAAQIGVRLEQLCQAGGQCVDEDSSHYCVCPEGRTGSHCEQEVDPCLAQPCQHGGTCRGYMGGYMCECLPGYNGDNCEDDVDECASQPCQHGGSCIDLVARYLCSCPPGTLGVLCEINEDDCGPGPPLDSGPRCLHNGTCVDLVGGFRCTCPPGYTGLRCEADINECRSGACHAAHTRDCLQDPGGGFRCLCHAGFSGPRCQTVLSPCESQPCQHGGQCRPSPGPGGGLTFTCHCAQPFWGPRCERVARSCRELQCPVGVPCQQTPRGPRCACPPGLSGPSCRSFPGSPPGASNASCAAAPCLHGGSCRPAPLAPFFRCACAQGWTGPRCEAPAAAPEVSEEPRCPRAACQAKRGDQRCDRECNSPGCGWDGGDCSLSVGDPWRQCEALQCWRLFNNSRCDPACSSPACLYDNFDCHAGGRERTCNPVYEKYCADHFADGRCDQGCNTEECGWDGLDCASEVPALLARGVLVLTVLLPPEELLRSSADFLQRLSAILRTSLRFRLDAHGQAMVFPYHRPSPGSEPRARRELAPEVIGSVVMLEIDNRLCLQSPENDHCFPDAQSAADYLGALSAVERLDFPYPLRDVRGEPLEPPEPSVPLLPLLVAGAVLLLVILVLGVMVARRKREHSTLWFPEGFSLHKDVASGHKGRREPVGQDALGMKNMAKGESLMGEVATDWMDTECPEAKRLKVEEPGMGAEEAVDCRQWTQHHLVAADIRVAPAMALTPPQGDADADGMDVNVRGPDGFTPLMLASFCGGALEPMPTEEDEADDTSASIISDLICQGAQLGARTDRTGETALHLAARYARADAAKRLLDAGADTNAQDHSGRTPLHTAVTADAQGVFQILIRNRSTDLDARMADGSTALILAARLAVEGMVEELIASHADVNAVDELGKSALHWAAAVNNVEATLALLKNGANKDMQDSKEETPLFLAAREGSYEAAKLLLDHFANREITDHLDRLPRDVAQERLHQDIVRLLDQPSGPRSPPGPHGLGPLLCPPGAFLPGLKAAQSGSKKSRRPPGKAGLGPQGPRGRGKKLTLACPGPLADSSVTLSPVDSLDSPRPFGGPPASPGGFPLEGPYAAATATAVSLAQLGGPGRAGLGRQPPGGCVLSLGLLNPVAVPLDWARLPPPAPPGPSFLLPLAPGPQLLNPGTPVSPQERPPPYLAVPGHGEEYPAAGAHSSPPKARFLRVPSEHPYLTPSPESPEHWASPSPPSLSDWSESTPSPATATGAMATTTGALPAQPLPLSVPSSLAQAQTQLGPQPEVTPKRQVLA
Experiment [20] in a line: probe aEGFR binding to arrayed compounds – biochemical, biotinylated probe, 635/667 nm fluorescence, primary screen (AID 1097).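 Further: probe is a biotinylated anti-EGFR antibody binding compounds printed on slides; score combines fluorescence near 667 nm and signal to noise of each spot.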 The note with it: small-molecule microarray, higher = more signal.

Chain of Pro-neuregulin-1, membrane-bound isoform (Homo sapiens) (Q02297 whole entry, looked up, the tested form may be a part, canonical isoform): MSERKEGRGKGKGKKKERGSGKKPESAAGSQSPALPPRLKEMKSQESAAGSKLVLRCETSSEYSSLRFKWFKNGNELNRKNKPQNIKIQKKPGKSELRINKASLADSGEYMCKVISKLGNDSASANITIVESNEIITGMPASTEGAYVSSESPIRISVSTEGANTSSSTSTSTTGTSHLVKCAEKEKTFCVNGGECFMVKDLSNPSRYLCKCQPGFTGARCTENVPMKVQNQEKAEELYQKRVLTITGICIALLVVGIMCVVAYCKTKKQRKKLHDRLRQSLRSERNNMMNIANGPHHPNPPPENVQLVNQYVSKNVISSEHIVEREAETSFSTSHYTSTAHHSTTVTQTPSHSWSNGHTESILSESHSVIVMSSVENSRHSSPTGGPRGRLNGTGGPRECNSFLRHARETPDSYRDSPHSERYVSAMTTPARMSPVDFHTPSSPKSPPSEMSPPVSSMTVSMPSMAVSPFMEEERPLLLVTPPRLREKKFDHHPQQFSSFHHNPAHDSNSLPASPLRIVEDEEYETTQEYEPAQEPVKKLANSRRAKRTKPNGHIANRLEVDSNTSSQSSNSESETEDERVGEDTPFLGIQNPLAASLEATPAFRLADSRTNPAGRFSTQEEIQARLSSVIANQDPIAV

Take `COc1ccc(CCNC(=O)[C@@H]2c3ccccc3C(=O)N(Cc3cc(C(F)(F)F)cc(C(F)(F)F)c3)[C@H]2c2ccc(CO)cc2)cc1`: the composite z-score in [1] is 0.0967; in experiment [2] it was -0.138; in [3], -0.123; in [4], -0.0803; in [5] it was -0.181; in experiment [6], 0.568. In addition, the composite z-score in [7] is 0.993; in experiment [9], -0.135; in experiment [10], -0.236; in [11], 1.41; in [15] it was 2.16; in experiment [17], -0.237. Besides, the composite z-score was 1.07 in [18], 0.365 in experiment [19] and -0.167 in experiment [20]. Moreover, the z-score in [8] is -0.188 (inactive); in [12] it was 0.279 (inactive); in [13], -0.381 (inactive); in experiment [14], 0.848 (inactive); in [16] it was -0.0332 (inactive).

`COc1ccc([Si](C)(C)[C@H]2[C@H](CC(=O)N(CCO)Cc3ccccc3)O[C@@]3(C(=O)N(Cc4cccc(N5CCOC5=O)c4)c4ccccc43)[C@@H]2C)cc1`: the composite z-score in [1] was -0.243; in experiment [2], 0.635; in experiment [3] it was -0.0737; in [4], 0.171; in experiment [5], 0.0078; in [6], 1.2. Besides, the composite z-score was 0.974 in experiment [7]; -0.0174 in [9]; 0.176 in [10]; 1.56 in [11]; 1.35 in experiment [15]; -0.0724 in experiment [17]. Also, the composite z-score in experiment [18] is 0.722; in experiment [19] it was 0.403; in experiment [20], -0.167. The z-score in [8] is -0.551 (inactive); in [12] it was -0.0337 (inactive); in experiment [13], -0.166 (inactive); in experiment [14], 3.02 (inactive); in experiment [16] it was 1.17 (inactive).

Take `C=C(C)c1cc2c(c(CCCCCC)n1)[Si](C(C)C)(C(C)C)OC2`: the composite z-score was -0.392 in [1]; -1.42 in [2]; -0.157 in experiment [3]; -1.05 in experiment [4]; -1.03 in [5]; -0.792 in experiment [6]. For the same compound, the composite z-score in experiment [7] is -1.02; in experiment [9], -0.437; in [10] it was 0.0201; in experiment [11], -0.293; in experiment [15], -1.03; in experiment [17], -0.193. Further, the values for the composite z-score in experiment [18], in experiment [19] and in experiment [20] were -0.714, -0.64 and -0.287, respectively. Also, the z-score in [8] is -0.647 (inactive); in experiment [12], 1.21 (inactive); in experiment [13], 0.653 (inactive); in [14], -0.9 (inactive); in [16], -1.17 (inactive).

For the compound `COc1ccc(-c2nc(-c3ccccc3)c3c(c2C)CO[Si]3(C(C)C)C(C)C)cn1`, the composite z-score is -0.367 in experiment [1]; 0.0662 in experiment [2]; -0.087 in [3]; 0.296 in experiment [4]; 0.296 in [5]; -0.199 in experiment [6]. Besides, the composite z-score in [7] is -0.196; in experiment [9], -0.0377; in experiment [10] it was 0.176; in experiment [11] it was 0.569; in experiment [15], 0.498; in experiment [17] it was -0.162. The composite z-score turned out to be 1.09 in experiment [18], 0.0188 in [19] and 0.0361 in experiment [20]. The z-score in experiment [8] was 0.702 (inactive); in experiment [12], -0.195 (inactive); in [13] it was -0.391 (inactive); in [14], -0.0892 (inactive); in experiment [16], -1.5 (inactive).

As to `[N-]=[N+]=NCc1ccccc1C[C@@]1(C(=O)N2CCOCC2)N=C(c2ccc(OCCCO)cc2)O[C@@H]1c1ccccc1`, the composite z-score was 0.458 in experiment [1]; 0.572 in [2]; 0.0654 in experiment [3]; 1 in experiment [4]; 1.44 in experiment [5]; 1.79 in experiment [6]. Further, the composite z-score in [7] came to 1.1; in experiment [9] it was 0.705; in experiment [10] it was 0.0749; in [11] it was 1.42; in experiment [15], 3.33; in experiment [17], 0.349. The composite z-score in [18] was -0.519; in [19] it was 0.553; in experiment [20] it was 0.801. Further, the z-score in experiment [8] was -4.48 (inactive); in experiment [12], -1.11 (inactive); in experiment [13], -1.72 (inactive); in [14], 33 (active); in [16], 0.386 (inactive).

For the compound `CN1C(=O)C2C=CC(C(O)C#Cc3ccccc3)N(Nc3ccccc3)C2C1=O` (stereo not given), the composite z-score in experiment [1] came out at 0.247; in experiment [2] it was 0.161; in experiment [3], 0.111; in experiment [4] it was 1.17; in [5], 1.7; in experiment [6], 1.86. The composite z-score is 1.3 in experiment [7]; 1.71 in [9]; -0.0024 in [10]; 1.54 in experiment [11]; 3.4 in experiment [15]; 0.166 in [17]. Further, the figures for the composite z-score in experiment [18], in [19] and in experiment [20] were 0.295, 1.03 and 0.199, respectively. The z-score in experiment [8] is 2.29 (inactive); in experiment [12], 0.415 (inactive); in experiment [13] it was -1.18 (inactive); in experiment [14] it was 1 (inactive); in experiment [16], -0.672 (inactive).
